A selection: hits, their analogues and other compounds. The true share with any hit is near 9.4%.
SARS PLpro yeast – SARS-CoV PLP inhibition in yeast; S. cerevisiae expressing SARS-CoV PLpro, growth rescue; Potency, µM (doses to about 32.9 µM), for inactives: at the highest dose activity, positive = growth rescue, actives largely listed as activators; 0.19% of 330,000 active; calls by dose curve; note: 0% is about no effect; nearly all actives have a fitted effect of over 55% in size
Pf growth 48h – P. falciparum growth inhibition at 48 hours (one generation) | P. falciparum luciferase growth in erythrocytes, 48 h | Potency, µM (highest dose often 28.7 µM), for the others: at the top dose activity change, negative = inhibition, most hits filed as inhibitors | 5.9% of 310,000 active | AID 504832; note: % is set by controls: 0 for no effect and ±100 for the full control effect
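Luciferase-expressing parasites in RBCs, 2% Hct / 0.1% parasitemia final; RPMI 1640 + 0.5% Albumax; 37 C, 5% CO2, one generation; luminescence read-out, lower signal = inhibition.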
Pf growth 96h – P. falciparum growth inhibition at 96 hours; AID 504834; 6.9% of 320,000 active; P. falciparum luciferase reporter growth, 96 h; Potency, µM (titrated, usually from 28.7 µM), for the others: at the highest dose activity change, negative = inhibition, actives largely listed as inhibitors; note: % is set by controls: 0 for no effect and ±100 for the full control effect
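P. falciparum expressing integrated firefly luciferase, in erythrocytes at 2% hematocrit, 0.05% parasitemia, incubated with compounds 96 h at 37 C, 5% CO2. Growth inhibition read as loss of luminescence; two-generation exposure targets delayed-death apicoplast inhibitors.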
AMA1 RON2 block – inhibitors of Plasmodium falciparum AMA1-RON2 interaction; 0.2% of 360,000 active; Potency, µM (top dose mostly 58.2 µM), without a hit: at the highest dose activity change, negative = inhibition, usual class: inhibitors; AID 720542; AlphaScreen AMA1-biotinylated RON2 peptide binding;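 note: 0% = vehicle wells and -100% = peptide control; nearly all actives have a fitted effect of over 45% in size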
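AMA1 (3D7) with his tag at 25 nM final met compounds first, then biotinylated RON2 peptide at 25 nM; detection used donor plus acceptor beads, 10 µg/mL apiece, read by AlphaScreen after 30 min at room temperature.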
* hit, by the source's call; ? = inconclusive; . = not tested or not shown; [ ] = dose if it differs, or a comment. Unless noted, calls come from the whole dose curve; as a rule, active = well fitted curve in the direction sought with a large enough effect; inconclusive = small, poorly fitted or top-dose-only effect, or another doubt; inactive = no such curve, though single readings can be large; an effect the other way counts as inactive or inconclusive. Potency is the fitted concentration of half-maximal effect.

SMILES	SARS PLpro yeast	Pf growth 48h	Pf growth 96h	AMA1 RON2 block
COc1ccc(C2(c3ccc(OC)cc3)NC(=O)N(Cn3nnc4ccccc4c3=O)C2=O)cc1	3.4%	11.7µM*	?	-1.9%
CCOC(=O)N1CCC(NC(=O)Cc2ccccc2)CC1	-8.5%	24.8%	-21.5%	-20.8%
Cc1ccc(N=C2C(=O)Nc3ccc(C)c(Br)c32)cc1	0.6%	-1.3%	9.1%	-9.3%
CC1(C(=O)N/N=C/c2ccc3c(c2)OCO3)CC1(Br)Br (stereo not given)	0.4%	11.2%	5.22µM*	3.7%
COc1ccccc1/C=C/c1nc(S(=O)(=O)c2ccccc2)c(N2CCC(C(N)=O)CC2)o1	5.0%	-4.8%	?	-7.6%
CSc1nnc(-c2sc3cc(C(F)(F)F)cnc3c2-c2ccccc2)n1C	-8.9%	.	6.57µM*	24.4%
C=CCOc1ccc2ccccc2c1CNn1cn[nH]c1=S	-1.7%	7.6%	-16.2%	86.5%
O=C(Nc1ccc(Oc2ccc(Cl)cc2)cc1)c1ncn[nH]1	-1.6%	9.28µM*	36.4%	5.9%
COc1cc(/C=N/Nc2nc(-c3ccc(S(=O)(=O)N(C)C)cc3)cs2)ccc1O	1.1%	2.08µM*	8.28µM*	22.2%
COC(=O)c1ccc(NC(=O)c2cnc3scc(C)n3c2=O)cc1	1.0%	59.7%	46.3%	.
COc1cccc(-c2nc(CS(=O)(=O)CC(=O)NC3CCCC3)c(C)o2)c1	24.4%	14.0%	37.5%	11.2%
Cc1cccc(OCC(=O)N/N=C/c2ccc3c(c2)OCO3)c1	-1.1%	19.7%	14.9%	5.5%
COCCN1CCN(C(=O)C2CCC(=O)N(CCc3ccccc3)C2)CC1 (stereo not given)	.	42.5%	9.28µM*	-1.1%
COc1ccc2c(c1)C(=O)[C@H](O)[C@@H](c1ccc(OC)c(Br)c1)O2	-13.5%	3.7µM*	2.08µM*	13.9%
C=CCn1c(Oc2cc(C)ccc2C)nc2c1c(=O)n(C)c(=O)n2C	0.2%	-10.4%	51.8%	-5.1%
N#CC1=C(N)Oc2n[nH]c(-c3ccccc3)c2C1c1ccncc1 (stereo not given)	-0.4%	-14.5%	-0.9%	-3.3%
COc1ccccc1C(=O)NC(=O)Nc1nc(-c2ccccc2)cc(C(F)(F)F)n1	1.8%	3.7µM*	3.7µM*	-5.6%
CCCCCCCCCCCCOCCCN	.	-11.1%	?	.
COc1ccc(-n2nc(C(=O)NCC(=O)N3CCC4(CC3)OCCO4)c3ccccc3c2=O)cc1	1.2%	4.9%	2.7%	1.6%
CN(Cc1ccccc1)S(=O)(=O)c1ccc2c(c1)NC(=O)CC(=O)N2	-0.9%	50.7%	10.4µM*	31.6%
CCOC(=O)N1CCN(C(=O)CCn2nc(-c3ccccc3)ccc2=O)CC1	-0.4%	33.6%	-3.6%	3.9%
O=C(C1=C(O)C(=O)N(c2nccs2)C1c1ccccc1)c1cc2ccccc2o1 (stereo not given)	-2.2%	108.7%	146.6%	8.5%
CCOC(=O)c1c(NC(=O)CC2SC(N)=NC2=O)sc(C)c1C (stereo not given)	-0.6%	0.0%	-9.8%	17.4%
CCc1noc(C)c1C(=O)N1CCN(S(=O)(=O)c2ccc(Cl)cc2)CC1	5.8%	?	-30.7%	-6.5%
O=S(=O)(c1ccc(OCc2ccc(Br)cc2)cc1)N1CCOCC1	1.6%	-25.9%	6.57µM*	-9.8%
SMILES	SARS PLpro yeast	Pf growth 48h	Pf growth 96h	AMA1 RON2 block
Cc1ccc(C(C)C)c(OCC(=O)NNC(=O)Nc2ccccc2)c1	.	.	.	57.5%
O=C1NCC(O)=C1C=Nc1ccccc1O	-4.1%	10.4µM*	?	66.9%
COc1ccc(NCc2nnc(SCC(=O)c3ccc(C)cc3)o2)cc1	5.4%	.	?	42.8%
COc1ccc(N=c2cc(-c3ccc(O)cc3)oc3ccccc23)cc1	11.2%	3.29µM*	?	-29.2%
Clc1cccc(C2Nc3cccc4cccc(c34)N2)c1	2.3%	7.38µM*	62.7%	-7.2%
O=C1CC(=Nc2ccccc2)NN1c1ccccc1	-2.9%	?	13.1µM*	-10.9%
Cc1ccc(C)c(N2N=C(C(=O)Nc3cccc(S(=O)(=O)N4CCCCC4)c3)CCC2=O)c1	1.1%	4.65µM*	4.65µM*	-10.0%
CCOc1cc(/C=C2\C(=O)NC(=O)N(C)C2=O)cc([N+](=O)[O-])c1O	-3.0%	-4.2%	10.1%	-14.3%
CC(C)(C)OC(=O)N1CCN(c2ccc(NC(=O)c3ccco3)cc2)CC1	-31.2%	7.38µM*	1.9%	-11.4%
O=Cc1c(Sc2ccccn2)nc2ccccn2c1=O	-4.3%	?	?	0.0%
Cc1ccccc1CNC(=O)C(=O)NCCC1CCCCN1S(=O)(=O)c1cccs1 (stereo not given)	-1.8%	?	11.7µM*	?
COCCn1c(SCC(=O)N2CCCCC2)nc2c([nH]c3ccccc32)c1=O	3.0%	11.7µM*	?	-0.2%
O=C(c1cnn2c1NC(c1ccc(Br)cc1)CC2C(F)(F)F)N1CCN2CCCC2C1 (stereo not given)	-4.1%	?	?	-22.8%
C#CCOCCOCCOCCNc1nc(N2CCN(C(=O)C(Cc3ccc(O)cc3)n3cc(C(N)CC(C)C)nn3)CC2)nc(N2CCN(C(=O)C(Cc3cc4ccccc4[nH]3)n3cc(C(N)C(C)CC)nn3)CC2)n1 (stereo not given)	0.3%	?	?	.
CCCC/C(O)=C1\C(=O)CCCC1=NCCc1c(C)[nH]c2ccc(OC)cc12	-0.9%	?	3.4%	-29.0%
CCC(C)c1ccc(S(=O)(=O)N2CCN(CC(O)CN3CCOCC3)CC2)cc1 (stereo not given)	3.0%	-12.8%	-7.5%	?
CCOC(=O)C1(Cc2ccccc2C)CCCN(Cc2ccc(NC(C)=O)cc2)C1 (stereo not given)	0.3%	5.22µM*	?	-5.0%
O=C(N/N=C/C(Br)=C\c1ccccc1)c1cccs1	-3.4%	?	3.7µM*	-5.5%
O=C(CSc1nnc(CCc2nc3ccccc3[nH]2)n1-c1ccccc1)NCc1ccccc1	-29.4%	?	10.4µM*	3.1%
COc1ccccc1C/C(N)=N/OC(=O)COc1cccc(C)c1	-66.6%	0.9%	0.3%	25.3%
Cc1cccc(Nc2cc(=O)[nH]c(=O)[nH]2)c1C	-14.2%	-8.6%	276.0%	-3.4%
COC(=O)/C(=N/Nc1ccc(C)cc1)N1CCCc2ccccc21	-59.0%	?	11.7µM*	?
O=C(CCNS(=O)(=O)c1ccccc1F)N1CCN(C(c2ccccc2)c2ccccc2)CC1	2.6%	13.1µM*	?	7.2%
Cc1ccccc1OCCC(=O)OCC(=O)NCCNC(=O)COC(=O)CCOc1ccccc1C	-0.8%	1.8%	5.5%	0.0%
Oc1ccc(/C=N/NC(=S)Nc2cccnc2)c(O)c1	?	6.57µM*	0.0%	14.4%[11.6 µM]
O=C(C1CCCCN1S(=O)(=O)c1ccc(F)cc1)N1CCN(c2ccccc2F)CC1 (stereo not given)	3.2%	-6.6%	4.65µM*	-0.3%
O=C(Cc1cccs1)Nc1ccc(F)c(S(=O)(=O)N2CCOCC2)c1	2.1%	?	6.57µM*	-8.4%
